# Test results reported in PubChem BioAssay AID618 (Sanford-Burnham Center for Chemical Genomics, 2007).
# Screen size: about 87,000 compounds; about 540 (0.62%) were called active. A call without a number means that no potency is given here. The sample holds actives, similar compounds and a random draw of the others, so the mix is not that of the screen. No rule for the calls is given here. Potency and affinity values are given separately.
# Assay: MT1-MMP gene expression reporter suppression – cell-based, luciferase reporter, luminescence (AID 618);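 also: actives suppress MT1-MMP promoter-driven transcription so potencies describe inhibitors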
# Settings: MT1-MMP promoter luciferase reporter cells
row,SMILES,outcome
1,Cn1c(-n2c(-c3ccco3)nc3ccccc3c2=O)nc2ccccc21,inactive
2,CC(C)NC(=O)c1ccccc1NC(=O)c1ccccc1N(C)S(C)(=O)=O,inactive
3,CCOc1cc(N2CCOCC2)c(OCC)cc1NC(=O)CCS(=O)(=O)c1ccc(Cl)cc1,inactive
4,CCOC(=O)C1C2C=CC3(CN(CCc4ccccc4)C(=O)C13)O2 (stereo not given),inactive
5,CCCC(=O)Nc1nnc(-c2cccc(OCC)c2)s1,inactive
6,O=S(=O)(c1ccc2c(c1)C(=NO)c1cc(S(=O)(=O)N3CCCCC3)ccc1-2)N1CCCCC1,active
7,Cc1ccc(OCc2nc(-c3ccccn3)no2)cc1,inactive
8,Clc1ccc(OCc2nc(-c3ccccn3)no2)c(Br)c1,inactive
9,CC(=O)N(c1ccc(Cl)cc1)c1c[nH]c2ccccc12,inactive
10,Cc1ccc(-c2nc3cc(NS(=O)(=O)c4ccc(C)cc4)ccc3o2)cc1,inactive
11,O=C(COc1ccc(S(=O)(=O)NC2CCCCC2)cc1)NCC1CCCO1 (stereo not given),inactive
12,CCOc1cccc(-c2nc3cc(C)ccc3o2)c1,inactive
13,NCCCCCc1nnc(SCc2cccc(Cl)c2)o1,inactive
14,Cc1nc(-c2ccc(NC(=O)c3cccs3)cc2)cs1,active
15,Cc1nc(-c2cccc(NC(=O)c3cccs3)c2)cs1,inactive
16,O=C1CSC(=NC2CCCCC2)N1,inactive
17,CCOC(=O)c1c(C)sc2c1N(C(C)=O)c1cc(Cl)ccc1S2,inactive
18,COc1cc(Nc2cc(C)nc3ncnn23)cc(OC)c1OC,inactive
19,CCOC(=O)CCn1c(=O)c2c(nc(Br)n2Cc2ccccc2)n(C)c1=O,inactive
20,CC1CCc2nc(NC(=O)Cc3cccs3)sc2C1 (stereo not given),inactive
21,COc1ccccc1C(=O)Nc1nc(-c2cccs2)c(NC(C)=O)s1,inactive
22,COc1ccccc1-c1cc(C(F)(F)F)nc(S(=O)(=O)CCCC(=O)O)n1,inactive
23,COC(=O)C(C(=O)Nc1ncccn1)C1CCCCCC1 (stereo not given),inactive

row,SMILES,outcome
1,CCc1ccc(-c2ccc(C(=O)O)cc2)nc1,inactive
2,CCCc1ccc(-c2cc(N)n[nH]2)cc1,inactive
3,COc1ccccc1N1CCN(c2nc(C)nc3c2oc2ccccc23)CC1,active
4,O=C(CN1CCOCC1)Nc1c2c(nc3ccccc13)N(Cc1ccccc1)CC2,inactive
5,CN(C)c1ccc(/C=N/n2ncc3ccccc32)cc1,active
6,Cc1cccc(NC(=O)c2cc3n(n2)C(C(F)(F)F)CC(c2ccc4c(c2)OCO4)N3)c1 (stereo not given),inactive
7,Cc1ccc(-c2noc(-c3cccs3)n2)cc1,inactive
8,COc1ccc(Cl)cc1NS(=O)(=O)c1ccc(S(=O)(=O)N2CCCC2)cc1,inactive
9,COc1cc(-c2nnc3n2N=C(c2ccccc2)CS3)cc(OC)c1OC,active
10,O=C(CCl)N(c1ccccc1)c1c[nH]c2ccccc12,active
11,Cc1ccc(-c2nc(=S)c3c(n2CC2CCCO2)CC(C)(C)OC3)cc1 (stereo not given),inactive
12,COc1ccccc1OCC(=O)Nc1nc(-c2ccc(S(=O)(=O)N3CCOCC3)cc2)cs1,inactive
13,Cc1ccc2cc(CN(CC3CCCO3)S(=O)(=O)c3c(C)ccc4nsnc34)c(=O)[nH]c2c1 (stereo not given),inactive
14,Cc1cc(C)nc(N2CCN(c3nc(C)nc4c3oc3ccccc34)CC2)n1,inactive
15,NC(=O)c1ccccc1N/C=C/C(=O)c1ccc(Cl)cc1,inactive
16,CCOc1cccc(CNn2cnnc2)c1OCc1ccccc1,inactive
17,CC1Cc2ccccc2N1c1nc(C2CC2)nc2c1nnn2Cc1ccccc1 (stereo not given),inactive
18,CC(C)Cc1nnc(NC(=O)CCN2C(=O)c3ccccc3C2=O)s1,inactive
19,CCN(CC)CC(=O)c1c[nH]c2ccccc12,inactive
20,CCC/C(O)=C1\C(=O)CC(C)(C)CC1=Nc1ccccc1OC,inactive
21,O=C(Cn1cc2c(n1)CCCCC2)NC1CCCCCC1,inactive
22,Clc1ccc(-c2nnc3n2CCCCC3)cc1,inactive
23,CCCc1nc(SCc2ccccn2)c2c(=O)n(C)c(=O)n(C)c2n1,inactive

row,SMILES,outcome
1,CN1CCN(/C=N/c2sc3c(c2C#N)CCCCC3)CC1,inactive
2,CCCCCCc1ccc(-c2ncc(N)cn2)cc1,active
3,Oc1ccc(Nc2nc3ccccc3nc2Nc2ccc(O)cc2)cc1,inactive
4,c1c2c(cc3sc(N4CCOCC4)nc13)OCCO2,active
5,COc1cc(C2c3c(oc4cc(C)c(C)cc4c3=O)C(=O)N2c2cc(C)ccn2)ccc1O (stereo not given),inactive
6,Oc1ccc(Nc2nc(-c3ccc(O)cc3)cs2)cc1,inactive
7,CC(=O)c1ccc(NS(=O)(=O)c2ccc(CC(C)C)cc2)cc1,inactive
8,Cc1oc2c(c1C(=O)Nc1cccc(C(=O)O)c1)CCCC2,inactive
9,CC(=O)N1CCN(CCN=CC2=C(O)CC(c3ccc(Cl)cc3)CC2=O)CC1 (stereo not given),inactive
10,Cc1ccc(NC(=O)c2noc3c2CCCCC3)cc1C,inactive
11,CCOC(=O)CNC(=O)c1cc(-c2ccc3c(c2)OCCO3)oc1C,inactive
12,CCOC(=O)c1cnc(-c2cccc(OC)c2)[nH]c1=O,inactive
13,O=c1[nH]c(NCCO)nc2ncn(Cc3ccccc3)c12,inactive
14,Cc1noc(C)c1CSc1nnc2n(-c3ccccc3)c(=O)c3ccccc3n12,inactive
15,CN(C(=O)c1ccco1)c1nnc(C23CC4CC(CC(C4)C2)C3)s1,inactive
16,COc1cccc(-c2ccc(C#N)c(OC(=O)c3ccc(Cl)cc3)n2)c1,inactive
17,O=C1c2ccccc2C(=O)N1CCOCCN1C(=O)c2ccccc2C1=O,inactive
18,Cc1cc(C)nc(NC(=O)c2cc3ccccc3o2)n1,inactive
19,CCCC(=O)Nc1ccc(-c2nc3cc(C)c(C)cc3o2)cc1,inactive
20,c1ccc(C2=Nc3ccccc3OC2)cc1,inactive
21,Clc1ccc2nc(N3CCCCC3)sc2c1,inactive
22,CCOc1ccc(NC(=O)CCN2CCN(c3ccccc3F)CC2)cc1,inactive
23,O=C1NC2(CCOc3ccccc32)C(=O)N1CC(=O)N(Cc1ccccc1)C1CCS(=O)(=O)C1 (stereo not given),inactive

row,SMILES,outcome
1,Cc1onc(-c2ccccc2)c1C(=O)Nc1cc(C(F)(F)F)ccc1N1CCOCC1,active
2,COc1ccc(-n2nnnc2S(=O)(=O)CC(=O)N2CCCCC2)cc1,active
3,CCN1CCN(c2ncnc3c2cnn3-c2ccc(Cl)cc2)CC1,inactive
4,Cc1cnc(NC(=O)COc2ccccc2Cl)s1,active
5,C=CCN1CC(c2nc3ccccc3n2Cc2cccc3ccccc23)CC1=O (stereo not given),inactive
6,O=C(CC(=O)Nc1ccccn1)Nc1ccccn1,inactive
7,COc1ccc(CNC(=O)[C@H](C)[C@H]2C[C@]2(C)[C@H](NC(=O)OCc2ccccc2)c2ccccc2)cc1OC,inactive
8,CCOC(=O)c1[nH]c(C)c(CN(Cc2ccco2)C(=O)C(F)(F)F)c1C,inactive
9,O=C(O)C1CCCCC1C(=O)NC1CCCCC1 (stereo not given),inactive
10,CCC(=O)Nc1ccc2oc(-c3cccc(C)c3)nc2c1,active
11,N#Cc1cc(N)c(Nc2ccccc2)cc1C#N,inactive
12,O=C(c1ccc(F)cc1)C(CN1CCOCC1)c1ccccc1 (stereo not given),active
13,Oc1ccc(/C=C/c2cc(O)cc(O)c2)cc1,active
14,Cc1nn2cc(-c3ccccc3)nc2[nH]c1=O,inactive
15,Cc1cc(N)n2nc(C)c(-c3ccccc3)c2n1,inactive
16,CC1=CC(C)(C)N(C(=O)c2ccccc2)c2ccc(C)cc21,inactive
17,COC(=O)Nc1nc2ccc(C(=O)c3ccccc3)cc2[nH]1,inactive
18,O=C(CSc1nnc(-c2cccs2)o1)c1cccs1,inactive
19,O=C(C1CCCN(Cc2ccccc2)C1)N1CCCCC1 (stereo not given),inactive
20,O=C(Nc1ccc(NC(=O)C2CCCCC2)nc1)c1ccco1,inactive
21,COc1cccc(C(=O)Nc2ccccc2)c1,inactive
22,Cc1ccc(OCC(=O)Nc2cccc(O)c2)cc1C,inactive
23,CCOc1ccc(C(=O)N2CCCC2)cc1OC,inactive

row,SMILES,outcome
1,CC(C)CCNC(=O)C1C2C=CC3(CN(Cc4ccccc4Cl)C(=O)C13)O2 (stereo not given),inactive
2,O=C(CSc1nnc(-c2ccccc2)n1Cc1ccco1)Nc1ccc(S(=O)(=O)N2CCCC2)cc1,inactive
3,c1ccc2c(c1)c1c3n2CCNC3CCC1 (stereo not given),inactive
4,CCC(=O)Nc1ccc(NC(=O)c2cccc(OC)c2)nc1,inactive
5,CCOc1cc(/C=N/N=C(/N)c2nonc2N)cc(Br)c1OCc1ccc(Cl)cc1,inactive
6,CCOc1cccc(NC(=O)C2CC(=O)N(C)C2)c1 (stereo not given),inactive
7,Cc1cccc(CCNC(=O)C2CCC(=O)N2Cc2ccc(F)cc2)c1 (stereo not given),inactive
8,CCOC(=O)Cn1cc(C(=O)OC)c2ccccc21,inactive
9,Cc1ccccc1C1CC(c2ccc(F)cc2)Nc2nc(N)nn21 (stereo not given),inactive
10,O=C(c1cccs1)N1CCc2ccccc21,inactive
11,Cc1cccc(OCC(=O)Nc2ccc3c(c2)OCO3)c1C,inactive
12,CCN(CC)CC(O)COc1ccccc1C(=O)CCc1ccccc1 (stereo not given),inactive
13,CCCCN1Cc2cc(C(=O)c3cc(F)ccc3O)cnc2NC1=O,inactive
14,COc1ccc(OC)c(Nc2cc(-c3ccccc3)nc(N)n2)c1,active
15,Cc1onc(-c2ccccc2)c1C(=O)Nc1ccccc1N1CCOCC1,inactive
16,C=CCNC(=O)c1ccc2nccnc2c1,inactive
17,COc1cc(OC)cc(C(=O)Nc2nc3ccccc3[nH]2)c1,inactive
18,COc1cccc(-c2nc3ccccc3s2)c1,inactive
19,CC(=O)c1cccc(NC(=O)c2cc3ccccn3n2)c1,inactive
20,COc1cc(C2C(C#N)=C(N)Oc3cc(N(C)C)ccc32)cc2c1OCO2 (stereo not given),active
21,O=C(c1cccs1)c1no[n+]([O-])c1C(=O)c1cccs1,active
22,CCOC(=O)c1sc2nc(-c3ccco3)c3c(c2c1N)CC(C)(C)OC3,inactive
23,COC(=O)c1sc(NC(=O)c2cc3c(s2)CCCC3)nc1C,inactive
